Data on 16 compounds can be found in ChEMBL document CHEMBL1961873, “Compounds: GSK PKIS; Assays: Nanosyn kinase panel” (2012).

Experiment [1] addresses T1, Mitogen-activated protein kinase 12 (Homo sapiens) (UniProt P53778).
T1 sequence (whole entry): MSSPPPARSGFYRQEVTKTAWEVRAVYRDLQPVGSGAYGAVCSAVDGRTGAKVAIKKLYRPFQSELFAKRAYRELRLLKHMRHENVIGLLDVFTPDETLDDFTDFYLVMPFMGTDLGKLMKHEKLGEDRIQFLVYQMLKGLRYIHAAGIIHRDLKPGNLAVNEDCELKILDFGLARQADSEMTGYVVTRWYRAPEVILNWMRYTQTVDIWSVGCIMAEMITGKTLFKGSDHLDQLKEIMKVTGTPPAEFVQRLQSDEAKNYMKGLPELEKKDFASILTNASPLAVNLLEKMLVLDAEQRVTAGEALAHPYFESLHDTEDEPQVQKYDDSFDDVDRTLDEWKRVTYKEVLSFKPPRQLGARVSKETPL
The conditions noted are these: at 1 µM.

The target in experiment [2] is SRSF protein kinase 1 (Homo sapiens) (UniProt Q96SB4). As to conditions: at 0.1 µM.
Experiment [3] has the same target. The conditions noted are these: at 1 µM.
Experiment [4] deals with Phosphatidylinositol 4,5-bisphosphate 3-kinase catalytic subunit alpha isoform (Homo sapiens) (UniProt P42336). As to conditions: at 0.1 µM.
For experiment [5] the target is unchanged. As to conditions: at 1 µM.
Experiment [6] has as its target T2, Phosphatidylinositol 4,5-bisphosphate 3-kinase catalytic subunit delta isoform (Homo sapiens) (UniProt O00329).
T2 sequence (whole entry): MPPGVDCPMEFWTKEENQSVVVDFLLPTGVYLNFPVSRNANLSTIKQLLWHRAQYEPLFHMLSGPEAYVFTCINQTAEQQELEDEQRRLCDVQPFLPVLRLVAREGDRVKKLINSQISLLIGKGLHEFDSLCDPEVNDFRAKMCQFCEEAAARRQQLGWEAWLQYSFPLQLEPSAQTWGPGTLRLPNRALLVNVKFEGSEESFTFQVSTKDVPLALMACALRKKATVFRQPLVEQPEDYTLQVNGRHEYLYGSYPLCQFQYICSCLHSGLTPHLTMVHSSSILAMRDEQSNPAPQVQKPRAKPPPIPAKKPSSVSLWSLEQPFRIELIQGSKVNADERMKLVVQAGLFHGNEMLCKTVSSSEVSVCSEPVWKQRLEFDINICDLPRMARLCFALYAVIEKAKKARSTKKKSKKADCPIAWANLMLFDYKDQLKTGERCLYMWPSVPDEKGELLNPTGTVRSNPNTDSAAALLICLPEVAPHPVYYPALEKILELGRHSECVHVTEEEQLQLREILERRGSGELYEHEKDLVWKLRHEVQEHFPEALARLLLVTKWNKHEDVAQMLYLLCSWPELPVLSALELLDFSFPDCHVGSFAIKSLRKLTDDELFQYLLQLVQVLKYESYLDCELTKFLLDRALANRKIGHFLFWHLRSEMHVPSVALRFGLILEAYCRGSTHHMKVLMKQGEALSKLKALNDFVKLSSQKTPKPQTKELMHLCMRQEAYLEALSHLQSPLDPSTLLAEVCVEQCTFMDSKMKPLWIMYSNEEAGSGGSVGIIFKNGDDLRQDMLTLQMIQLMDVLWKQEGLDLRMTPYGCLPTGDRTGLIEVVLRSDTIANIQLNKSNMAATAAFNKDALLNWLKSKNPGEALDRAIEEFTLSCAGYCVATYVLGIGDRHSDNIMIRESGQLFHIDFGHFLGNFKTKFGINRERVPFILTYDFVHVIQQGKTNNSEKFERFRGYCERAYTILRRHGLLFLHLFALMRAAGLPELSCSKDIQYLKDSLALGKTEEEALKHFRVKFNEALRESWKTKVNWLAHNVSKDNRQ
As to conditions: at 0.1 µM.

The target of experiment [7] is T2, Phosphatidylinositol 4,5-bisphosphate 3-kinase catalytic subunit delta isoform (Homo sapiens). The conditions noted are these: at 1 µM.
The target in experiment [8] is Phosphatidylinositol 4-kinase beta (Homo sapiens) (UniProt Q9UBF8). As to conditions: at 0.1 µM.
Experiment [9] has the same target. As to conditions: at 1 µM.
In experiment [10] the target is Sphingosine kinase 1 (Homo sapiens) (UniProt Q9NYA1). The conditions noted are these: at 0.1 µM.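 Further: mean percent inhibition of SPHK1 activity, measured within the GSK PKIS screening panel.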

SMILES strings stand for the structures.

SRSF protein kinase 1 (Homo sapiens), sequence (Q96SB4 whole entry): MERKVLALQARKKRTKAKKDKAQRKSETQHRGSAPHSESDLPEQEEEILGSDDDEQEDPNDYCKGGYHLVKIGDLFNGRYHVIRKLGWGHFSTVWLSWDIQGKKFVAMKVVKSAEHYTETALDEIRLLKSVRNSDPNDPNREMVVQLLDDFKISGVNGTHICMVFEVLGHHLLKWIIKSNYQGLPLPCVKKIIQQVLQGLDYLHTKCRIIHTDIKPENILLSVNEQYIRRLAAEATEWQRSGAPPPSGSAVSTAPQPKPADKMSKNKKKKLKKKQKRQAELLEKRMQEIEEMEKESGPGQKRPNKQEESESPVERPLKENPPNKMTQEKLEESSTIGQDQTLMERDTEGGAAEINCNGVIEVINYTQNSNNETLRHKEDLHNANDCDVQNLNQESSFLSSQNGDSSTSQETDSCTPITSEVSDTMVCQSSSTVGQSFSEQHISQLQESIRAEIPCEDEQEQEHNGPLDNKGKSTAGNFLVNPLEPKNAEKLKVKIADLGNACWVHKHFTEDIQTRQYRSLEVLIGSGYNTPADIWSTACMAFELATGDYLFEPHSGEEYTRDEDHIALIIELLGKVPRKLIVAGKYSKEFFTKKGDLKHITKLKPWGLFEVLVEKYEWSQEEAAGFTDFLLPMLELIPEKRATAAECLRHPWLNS
Phosphatidylinositol 4,5-bisphosphate 3-kinase catalytic subunit alpha isoform (Homo sapiens), sequence (P42336 whole entry, canonical isoform): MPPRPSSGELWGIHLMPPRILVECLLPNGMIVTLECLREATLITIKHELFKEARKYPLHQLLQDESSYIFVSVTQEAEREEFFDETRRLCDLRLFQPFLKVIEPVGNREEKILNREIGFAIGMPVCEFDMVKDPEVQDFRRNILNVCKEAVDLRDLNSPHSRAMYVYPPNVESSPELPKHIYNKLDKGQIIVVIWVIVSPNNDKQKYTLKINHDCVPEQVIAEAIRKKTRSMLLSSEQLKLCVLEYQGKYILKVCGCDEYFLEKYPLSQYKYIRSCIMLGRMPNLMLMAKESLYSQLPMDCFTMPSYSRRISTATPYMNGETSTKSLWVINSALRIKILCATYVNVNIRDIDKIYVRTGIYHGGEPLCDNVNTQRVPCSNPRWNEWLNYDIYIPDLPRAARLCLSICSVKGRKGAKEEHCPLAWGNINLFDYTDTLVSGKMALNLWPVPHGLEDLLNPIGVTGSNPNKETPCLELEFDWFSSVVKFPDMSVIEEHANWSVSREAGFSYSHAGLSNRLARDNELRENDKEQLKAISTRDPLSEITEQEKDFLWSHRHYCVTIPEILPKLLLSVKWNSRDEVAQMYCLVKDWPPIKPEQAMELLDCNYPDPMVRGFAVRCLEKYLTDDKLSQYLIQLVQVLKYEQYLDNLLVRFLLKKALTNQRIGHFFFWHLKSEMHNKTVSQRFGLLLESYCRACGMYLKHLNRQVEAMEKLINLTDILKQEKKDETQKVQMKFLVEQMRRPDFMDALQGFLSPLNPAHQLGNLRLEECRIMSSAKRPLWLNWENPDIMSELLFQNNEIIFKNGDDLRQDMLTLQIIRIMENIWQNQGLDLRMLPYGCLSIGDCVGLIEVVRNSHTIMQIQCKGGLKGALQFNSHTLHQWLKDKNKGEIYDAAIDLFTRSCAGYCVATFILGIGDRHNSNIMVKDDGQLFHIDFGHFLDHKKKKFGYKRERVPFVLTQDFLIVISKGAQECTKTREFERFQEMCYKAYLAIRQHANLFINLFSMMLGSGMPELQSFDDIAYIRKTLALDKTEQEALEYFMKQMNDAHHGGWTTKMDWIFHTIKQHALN
Sphingosine kinase 1 (Homo sapiens), sequence (Q9NYA1 whole entry): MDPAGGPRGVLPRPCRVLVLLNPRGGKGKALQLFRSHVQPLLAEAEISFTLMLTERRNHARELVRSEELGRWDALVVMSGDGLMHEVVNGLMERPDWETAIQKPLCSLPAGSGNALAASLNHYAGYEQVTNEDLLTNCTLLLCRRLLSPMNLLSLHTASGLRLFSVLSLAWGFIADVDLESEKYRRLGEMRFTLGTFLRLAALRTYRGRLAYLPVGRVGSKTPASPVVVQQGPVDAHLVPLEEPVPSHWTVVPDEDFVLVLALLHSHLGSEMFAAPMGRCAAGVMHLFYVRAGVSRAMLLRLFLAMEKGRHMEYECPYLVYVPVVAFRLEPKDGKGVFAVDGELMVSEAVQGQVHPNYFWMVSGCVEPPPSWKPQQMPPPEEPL
Phosphatidylinositol 4-kinase beta (Homo sapiens), sequence (Q9UBF8 2-816 limits assumed): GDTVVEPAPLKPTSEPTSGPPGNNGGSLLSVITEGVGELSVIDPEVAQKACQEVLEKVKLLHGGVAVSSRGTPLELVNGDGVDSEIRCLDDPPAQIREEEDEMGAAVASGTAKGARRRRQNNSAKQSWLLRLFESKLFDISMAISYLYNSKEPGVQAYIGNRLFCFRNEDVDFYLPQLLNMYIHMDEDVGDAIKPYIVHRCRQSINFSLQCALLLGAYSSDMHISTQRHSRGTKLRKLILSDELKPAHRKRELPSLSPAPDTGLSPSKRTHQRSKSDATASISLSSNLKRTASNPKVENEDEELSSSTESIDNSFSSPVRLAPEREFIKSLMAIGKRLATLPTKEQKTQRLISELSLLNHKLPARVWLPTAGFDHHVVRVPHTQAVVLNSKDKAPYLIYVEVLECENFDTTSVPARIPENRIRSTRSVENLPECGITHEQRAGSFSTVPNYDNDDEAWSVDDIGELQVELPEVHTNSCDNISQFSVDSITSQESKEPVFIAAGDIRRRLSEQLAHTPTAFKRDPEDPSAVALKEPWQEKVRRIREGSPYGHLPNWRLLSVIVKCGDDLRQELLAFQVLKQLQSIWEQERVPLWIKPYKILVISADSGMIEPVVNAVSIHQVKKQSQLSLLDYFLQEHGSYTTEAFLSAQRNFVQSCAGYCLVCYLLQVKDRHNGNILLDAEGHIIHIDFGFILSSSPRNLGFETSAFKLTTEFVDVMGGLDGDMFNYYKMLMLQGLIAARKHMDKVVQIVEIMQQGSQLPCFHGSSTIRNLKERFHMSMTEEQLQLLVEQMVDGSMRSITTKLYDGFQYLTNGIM

A word on the inhibition: it is the change of the read-out against control, counted positive when it falls. Regarding `CN(c1ccc(NC(=O)NCCN2CCOCC2)cc1)c1ccnc(Nc2ccc(CS(C)(=O)=O)cc2)n1`, the inhibition in experiment [1] is 1.28%; in [2] it was 0.25%; in experiment [3], 2.58%; in experiment [4] it was 1.92%; in [5] it was 2.04%; in experiment [6], -0.08%. The inhibition in experiment [7] is 0.81%; in experiment [8], 4.11%; in [9] it was 4.4%; in [10], 0.08%.

On to `COc1cccc(-n2ncc3c(N/N=C/c4ccc(C(=O)NCCN(C)C)cc4)ncnc32)c1`, for which the inhibition was 4.67% in experiment [1]; -1.63% in experiment [2]; -2.59% in [3]; 2.48% in experiment [4]; 20.2% in experiment [5]; 4.52% in [6]. The inhibition in experiment [7] is 16.3%; in experiment [8], -3.13%; in experiment [9], 5.75%; in [10], 5.89%.

Regarding `COc1c(C(N)=O)cc(-c2ccc(Cl)cc2)cc1-c1ccc(S(N)(=O)=O)cc1`, the inhibition was 5.43% in experiment [1]; -3.03% in experiment [2]; -1.89% in experiment [3]; 4.8% in [4]; 2.59% in [5]; 0.32% in [6]. Moreover, the inhibition is 1.67% in experiment [7], 0.85% in [8], 3.11% in experiment [9] and 0.56% in [10].

For the compound `CCn1c(-c2nonc2N)nc2cncc(C(=O)NCCNC)c21`, the inhibition in [1] is 4.44%; in experiment [2] it was -1.97%; in experiment [3], -2.66%; in [4], 4.3%; in [5], 2.53%; in [6] it was 0.31%. The inhibition in experiment [7] was found to be 1.82%; in experiment [8] it was 1.26%; in [9] it was 0.69%; in experiment [10] it was 0.59%.

For the compound `Fc1cccc(COc2ccc(Nc3ncncc3C#Cc3ccccc3)cc2Cl)c1`, the inhibition in experiment [1] was 2.58%; in [2], -0.38%; in experiment [3] it was 3.43%; in [4], 3.88%; in experiment [5], 2.67%; in experiment [6], 1.53%. The inhibition is 1.09% in experiment [7], 1.02% in experiment [8], -1.52% in experiment [9] and 1.58% in experiment [10].

On to `CCCNc1cccc(-n2ncc3c(N/N=C/c4ccncc4)ncnc32)c1`, for which the inhibition in experiment [1] is 0.33%; in experiment [2], 0.43%; in [3], 3.51%; in experiment [4], 1.36%; in [5], 3.81%; in [6] it was 3.31%. Moreover, the inhibition amounted to 14.7% in [7], 5.69% in [8], 4.32% in experiment [9] and 0.21% in [10].

Consider `O=C(O[C@H]1CN[C@H](C#Cc2cc3ncnc(Nc4ccc5c(ccn5Cc5cc(F)ccc5F)c4)c3s2)C1)N1CCOCC1`, for which the inhibition was 3.26% in [1]; -2.77% in experiment [2]; -4.63% in [3]; 3.72% in experiment [4]; 9.95% in experiment [5]; 2.02% in [6]. Moreover, the inhibition in experiment [7] was 7.62%; in experiment [8], -3.81%; in [9] it was -0.39%; in experiment [10], 3.05%.

With `CC1=C(C(=O)Nc2ccc3[nH]nc(C)c3c2)C(c2ccc(C(F)(F)F)cc2)CC(=O)N1` (stereo not given), the inhibition in experiment [1] was 2.82%; in [2], -1.2%; in experiment [3], -2.95%; in experiment [4], 2.05%; in experiment [5], 2.21%; in experiment [6], 2.89%. Also, the inhibition in experiment [7] was 3.84%; in experiment [8], 4.33%; in experiment [9], -1.82%; in [10] it was 0.96%.

Turning to `FC(F)(F)CNc1nccc(-c2cnn3ncccc23)n1`, the inhibition in [1] was 4.71%; in [2], -3.11%; in experiment [3], -3.13%; in experiment [4], 2.55%; in experiment [5], 3.51%; in experiment [6], 0.99%. In addition, the inhibition was 2.05% in [7], 2.04% in experiment [8], 5.22% in experiment [9] and -2.3% in [10].

As for `O=C(O[C@H]1CN[C@H](C#Cc2cc3ncnc(Nc4ccc(OCc5cccc(F)c5)c(Cl)c4)c3s2)C1)N1CCOCC1`, the inhibition in [1] was 3.47%; in experiment [2] it was -2%; in experiment [3] it was 0.44%; in experiment [4] it was 4.94%; in [5] it was 26.9%; in [6], 3.37%. Besides, the inhibition is 15.8% in [7], -0.81% in experiment [8], 1.44% in experiment [9] and 0.99% in experiment [10].

`CC1(C)CC(n2cnc(-c3ccc(F)cc3)c2-c2ccnc(N)n2)CC(C)(C)N1`: the inhibition in experiment [1] was 2.44%; in [2], 0.72%; in experiment [3], -1.12%; in experiment [4], 4.34%; in [5], 4.5%; in experiment [6] it was 5.71%. Besides, the inhibition in experiment [7] was 6.91%; in [8] it was 0.64%; in experiment [9], -1.54%; in experiment [10] it was 1.98%.

On to `NS(=O)(=O)c1ccc(N/N=C2\C(=O)Nc3cccc(CCc4ccncc4)c32)cc1`, for which the inhibition was 0.75% in experiment [1]; -0.62% in experiment [2]; -1% in [3]; 0.59% in experiment [4]; 1.55% in experiment [5]; 0.97% in experiment [6]. The inhibition came to 3.61% in experiment [7], 2.1% in experiment [8], 1.01% in experiment [9] and 1.36% in [10].

`CS(=O)(=O)CCNCc1ccc(-c2ccc3ncnc(Nc4ccc(OCc5ccccc5)cc4)c3c2)o1`: the inhibition in experiment [1] is 2.57%; in [2], -2.16%; in [3], -2.56%; in experiment [4], 2.93%; in experiment [5] it was 4.79%; in [6], 0.74%. In addition, the inhibition in experiment [7] was 2.65%; in experiment [8] it was 0.91%; in experiment [9], 0.45%; in experiment [10] it was -0.6%.

Regarding `CS(=O)(=O)Nc1ccc(-c2cc(-c3ccccc3)cc(C(N)=O)c2N)cc1`, the inhibition is 1.43% in experiment [1]; -1.01% in experiment [2]; -1.76% in experiment [3]; 3.24% in experiment [4]; 3.21% in experiment [5]; 3.22% in experiment [6]. For the same compound, the inhibition in experiment [7] is 3.77%; in experiment [8], 0.42%; in [9], -0.01%; in [10], -1.73%.

As to `O=C1Nc2ccccc2/C1=C1\CCc2cc(O)ccc21`, the inhibition in experiment [1] was 4.17%; in experiment [2] it was -1.97%; in experiment [3] it was -3.93%; in [4] it was 3.67%; in experiment [5], 6.82%; in experiment [6], 2.68%. In addition, the inhibition in [7] is 5.45%; in experiment [8], -5.42%; in experiment [9], -0.12%; in experiment [10], 1.98%.

Regarding `Cc1cc(O)cc(C)c1/C=C/c1cncc(C(N)=O)c1`, the inhibition was 1.72% in [1]; -2.4% in experiment [2]; -0.6% in experiment [3]; 0.88% in [4]; 3.67% in experiment [5]; 0.87% in experiment [6]. Further, the inhibition in experiment [7] was 2.16%; in experiment [8] it was 0.44%; in experiment [9], -1.46%; in [10], -0.95%.
